Experimental data published in PubChem BioAssay (NCATS).
Records with an inconclusive call do not appear. A call without a number means that no potency is given here. Calls of active or inactive are those of the source. Calls follow the shape of the dose curve; as a rule, active = well fitted curve in the direction sought with a large enough effect; inconclusive = small, poorly fitted or top-dose-only effect, or another doubt; inactive = no such curve, though single readings can be large; an effect the other way counts as inactive or inconclusive.

Tests used:
[1] = molecular target: Rap guanine nucleotide exchange factor 3 (Homo sapiens) (UniProt O95398); test: Confirmatory qHTS for agonist of cAMP-regulated guanine nucleotide exchange factor 3 (EPAC1) (AID 1645881);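 also: EPAC1 catalysed release of BODIPY-GDP from Rap1B seen as fluorescence loss; nearly all actives have a fitted effect of over 75% in size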
[2] = molecular target: Rap guanine nucleotide exchange factor 4 (Homo sapiens) (UniProt Q8WZA2); test: Confirmatory qHTS for agonist of cAMP-regulated guanine nucleotide exchange factor 4 (EPAC2) (AID 1645884);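 also: nucleotide exchange releases bodipy-GDP from Rap1 and this lowers its fluorescence; nearly all actives have a fitted effect of over 65% in size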
[3] = molecular target: Rap guanine nucleotide exchange factor 4 (Homo sapiens) (UniProt Q8WZA2); test: Confirmatory qHTS for antagonist of cAMP-regulated guanine nucleotide exchange factor 4 (EPAC2) (AID 1645885); also: nearly all actives have a fitted effect of over 25% in size; also: potency is read from the fitted curve at half-maximal effect
[4] = molecular target: Rap guanine nucleotide exchange factor 3 (Homo sapiens) (UniProt O95398); test: Counterscreen qHTS for antagonist of cAMP-regulated guanine nucleotide exchange factor 3 (EPAC1) (AID 1645888);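 also: fluorescence loss as bound BODIPY-GDP is released from Rap1B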
In short: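 Measured: fluorescence of BODIPY-GDP bound to Rap1B, which falls as exchange proceeds. Conditions include 50 uM competing GDP, 5 and 30 min reads, and a later cAMP challenge for antagonist detection.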

Chain of Rap guanine nucleotide exchange factor 4 (Homo sapiens) (Q8WZA2 whole entry, looked up): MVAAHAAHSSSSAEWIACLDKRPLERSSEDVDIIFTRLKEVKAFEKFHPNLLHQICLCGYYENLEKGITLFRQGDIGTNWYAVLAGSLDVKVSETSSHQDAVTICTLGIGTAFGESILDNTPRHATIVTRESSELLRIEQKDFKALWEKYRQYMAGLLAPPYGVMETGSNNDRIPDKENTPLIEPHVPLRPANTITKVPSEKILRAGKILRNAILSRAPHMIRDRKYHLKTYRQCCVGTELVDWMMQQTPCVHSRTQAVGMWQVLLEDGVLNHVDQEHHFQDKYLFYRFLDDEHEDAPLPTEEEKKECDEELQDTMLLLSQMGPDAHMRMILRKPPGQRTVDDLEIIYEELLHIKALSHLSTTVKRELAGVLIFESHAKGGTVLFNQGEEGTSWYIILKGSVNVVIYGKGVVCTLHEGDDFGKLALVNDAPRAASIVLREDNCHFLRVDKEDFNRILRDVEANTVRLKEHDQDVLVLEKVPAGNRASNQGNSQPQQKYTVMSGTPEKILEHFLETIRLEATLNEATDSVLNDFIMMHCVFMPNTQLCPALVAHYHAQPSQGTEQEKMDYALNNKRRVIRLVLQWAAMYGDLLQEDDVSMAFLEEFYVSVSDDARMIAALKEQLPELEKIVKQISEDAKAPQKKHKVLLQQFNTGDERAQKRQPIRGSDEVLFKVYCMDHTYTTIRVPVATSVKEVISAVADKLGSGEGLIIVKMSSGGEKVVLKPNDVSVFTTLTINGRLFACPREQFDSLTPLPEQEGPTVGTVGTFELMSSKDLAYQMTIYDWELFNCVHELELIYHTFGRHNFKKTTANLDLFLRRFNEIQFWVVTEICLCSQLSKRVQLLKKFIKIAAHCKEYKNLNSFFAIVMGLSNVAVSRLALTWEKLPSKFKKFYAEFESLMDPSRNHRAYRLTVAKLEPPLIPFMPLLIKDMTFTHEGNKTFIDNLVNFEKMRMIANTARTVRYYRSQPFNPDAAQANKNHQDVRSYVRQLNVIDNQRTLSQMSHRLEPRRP
Chain of Rap guanine nucleotide exchange factor 3 (Homo sapiens) (O95398 whole entry, looked up): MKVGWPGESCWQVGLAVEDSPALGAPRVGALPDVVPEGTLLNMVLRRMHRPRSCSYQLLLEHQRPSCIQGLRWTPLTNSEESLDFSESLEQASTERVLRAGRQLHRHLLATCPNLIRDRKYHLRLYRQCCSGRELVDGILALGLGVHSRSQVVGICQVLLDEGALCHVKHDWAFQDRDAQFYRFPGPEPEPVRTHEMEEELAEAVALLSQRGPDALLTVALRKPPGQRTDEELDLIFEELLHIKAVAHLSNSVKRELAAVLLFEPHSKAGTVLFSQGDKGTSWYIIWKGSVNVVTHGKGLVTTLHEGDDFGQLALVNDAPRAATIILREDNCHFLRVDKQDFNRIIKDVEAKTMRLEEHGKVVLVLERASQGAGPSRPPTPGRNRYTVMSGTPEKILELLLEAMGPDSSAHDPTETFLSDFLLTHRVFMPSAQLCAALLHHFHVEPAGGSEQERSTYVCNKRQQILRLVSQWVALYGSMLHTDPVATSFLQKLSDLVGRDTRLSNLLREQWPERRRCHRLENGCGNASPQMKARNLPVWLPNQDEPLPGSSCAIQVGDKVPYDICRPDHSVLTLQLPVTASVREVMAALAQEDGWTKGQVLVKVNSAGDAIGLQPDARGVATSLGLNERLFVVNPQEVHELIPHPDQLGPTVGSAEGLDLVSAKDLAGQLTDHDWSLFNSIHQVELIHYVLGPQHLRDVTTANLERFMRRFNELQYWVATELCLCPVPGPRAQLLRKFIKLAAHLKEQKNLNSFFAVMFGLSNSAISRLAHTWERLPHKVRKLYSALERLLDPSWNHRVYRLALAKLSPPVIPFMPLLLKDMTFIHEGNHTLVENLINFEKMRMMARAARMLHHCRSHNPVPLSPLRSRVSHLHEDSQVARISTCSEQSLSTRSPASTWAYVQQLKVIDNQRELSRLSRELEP

SMILES | Potency [1] | activation [2] | Potency [3] | Potency [2] | outcome [3] | Potency [4] | activity change, negative = inhibition [4]
COC(=O)[C@H](Cc1ccccc1)NC(=O)c1ccc2ccccc2n1 | inactive | 3.75% [at 17.1 µM, percent relative to cAMP agonist control] (inactive) | inactive |  |  |  | 
Cn1c(N)c(C(=O)COC(=O)CCCOc2ccc(Cl)cc2Cl)c(=O)n(C)c1=O | inactive |  | 37.9 µM (active) | inactive |  |  | 
COc1cc(/C=C(\C#N)c2nc3ccc(C)cc3[nH]2)ccc1OCc1ccc(C)cc1 | inactive |  | inactive | inactive |  |  | 
Cc1ccc(OCC(=O)Nc2ccc(Cl)c(-c3nc4ccccc4[nH]3)c2)cc1C | inactive |  |  | inactive | inactive [at 12.7 µM] | inactive | 
Oc1ccc2ccccc2c1/C=N/c1nc2c(s1)CCCC2 | inactive |  | inactive | inactive |  | inactive | 
CCn1c(SCC(=O)N/N=C/C=C\c2ccco2)nc2ccccc21 | inactive |  | inactive | inactive |  |  | 
CC(NC(=O)/C(C#N)=C/c1ccc([N+](=O)[O-])o1)c1ccccc1 (stereo not drawn) | inactive | 5.83% [at 17.1 µM, percent relative to cAMP agonist control] (inactive) | inactive |  |  |  | 20.7% [at 30.8 µM] (inactive)
Cc1cc(/C=C2\C(=N)N3N=C(c4ccco4)SC3=NC2=O)c(C)n1Cc1ccccc1 | inactive |  | inactive | inactive |  | inactive | 
CC(C)=CCC[C@H](C)C[C@@H]1Cc2[nH][nH]c(=O)c2[C@@H](c2ccc(F)cc2)O1 | inactive | 5.46% [at 17.1 µM, percent relative to cAMP agonist control] (inactive) | inactive |  |  |  | -22.9% [at 30.8 µM] (inactive)
CCc1ccc(OCC2c3cc(OC)c(OC)cc3CCN2C(C)=O)cc1 (stereo not drawn) | inactive |  | 42.6 µM (active) | inactive |  | inactive | 
Cc1cccn2c(=O)c3cc(C#N)c(=NC(=O)c4ccccc4)n(Cc4ccco4)c3nc12 | inactive | 11% [at 17.1 µM, percent relative to cAMP agonist control] (inactive) | inactive |  |  |  | 15.9% [at 30.8 µM] (inactive)
CN(CC(=O)Nc1ccc(Cl)c(C(F)(F)F)c1)CC(=O)NC1CCCCC1 | inactive |  | inactive | inactive |  |  | 
COC(=O)c1ccc2nc(-c3ccc(F)cc3)c(Cc3ccc(C)cc3)n2c1 | inactive | 1.87% [at 17.1 µM, percent relative to cAMP agonist control] (inactive) | inactive |  |  |  | -2.87% [at 30.8 µM] (inactive)
CCOC(=O)c1ccc(NC(=S)NNC(=O)C2(C)CC2(Cl)Cl)cc1 (stereo not drawn) | inactive |  | inactive | inactive |  | inactive | 
COc1ccc(C(=O)CC2(O)C(=O)N(Cc3cccc(C(F)(F)F)c3)c3ccccc32)cc1 (stereo not drawn) | inactive |  | inactive | inactive |  |  | 
CCCS(=O)(=O)c1c(S(=O)(=O)CCC)c2cnccn2c1C(=O)c1ccc(CC)cc1 | inactive | 12.5% [at 17.1 µM, percent relative to cAMP agonist control] (inactive) | inactive |  |  |  | -2.89% [at 30.8 µM] (inactive)
CCCn1cc(SCC(=O)NCc2ccc3c(c2)OCO3)c2ccccc21 | inactive | 0% [at 17.1 µM, percent relative to cAMP agonist control] (inactive) | inactive |  |  |  | -3.41% [at 30.8 µM] (inactive)
Cc1cccc(N(C)S(=O)(=O)c2c[nH]c3ccc([N+](=O)[O-])cc23)c1 | inactive |  | inactive | inactive |  |  | 
Cc1ccccc1/C=C1\SC(=S)N(/N=C/c2cc([N+](=O)[O-])ccc2O)C1=O | inactive |  | inactive | inactive |  |  | 
Cc1ccccc1C(=O)Nc1cccc(C(=O)N/N=C/c2cc(Cl)cc([N+](=O)[O-])c2O)c1 | inactive |  | inactive | inactive |  | inactive | 
COc1cc(OC)cc(C(=O)Nc2ccc(NC(=O)c3ccco3)c(Cl)c2)c1 | inactive |  | inactive | inactive |  | inactive | 
Cc1cccc(C(=O)OCC(=O)c2ccc(CC(=O)N3CCOCC3)s2)c1C | inactive |  | inactive | inactive |  | inactive | 
Cc1ccc(C)c(Cn2c(C3CC(=O)N(c4ccccc4C)C3)nc3ccccc32)c1 (stereo not drawn) | inactive |  | inactive | inactive |  | inactive | 
CC(C)(C)Cc1c(-c2ccccc2)nc2ccc(Cl)cn12 | inactive | 9.48% [at 17.1 µM, percent relative to cAMP agonist control] (inactive) | inactive |  |  |  | -2.23% [at 30.8 µM] (inactive)
O=C1C(Cl)=C(NS(=O)(=O)c2ccc([N+](=O)[O-])cc2)C(=O)c2ccccc21 | inactive | 8.93% [at 17.1 µM, percent relative to cAMP agonist control] (inactive) | inactive |  |  |  | 11.7% [at 30.8 µM] (inactive)

SMILES | Potency [1] | activation [2] | Potency [3] | Potency [2] | outcome [3] | Potency [4] | activity change, negative = inhibition [4]
CCOc1ccc(S(=O)(=O)Nc2ccc(F)cc2)c(C)c1C | inactive |  | inactive | inactive |  | inactive | 
COCCN1C(=O)c2[nH]nc(-c3ccccc3O)c2C1c1ccc(Cl)c(Cl)c1 (stereo not drawn) | inactive |  | inactive | inactive |  | inactive | 
O=C(CSc1nc(-c2ccccc2)nc2c1Cc1ccccc1O2)Nc1ccc(C(=O)O)cc1 | inactive |  | inactive | inactive |  | inactive | 
O=C1CCCC2=C1C(c1ccc(O)c(O)c1)Nc1ccc3ccccc3c12 (stereo not drawn) | inactive |  | inactive | inactive |  | inactive | 
CCCCN1CC(c2nc3ccccc3n2CCCCOc2cc(C)ccc2C)CC1=O (stereo not drawn) | inactive |  | inactive | inactive |  | inactive | 
Cc1cc(O)cc(C)c1NS(=O)(=O)c1ccc2ccccc2c1 | inactive |  | inactive | inactive |  |  | 
COC(=O)c1c(NC(=O)COC(=O)c2ccc(NC(=O)CC#N)cc2)sc2c1CCCCC2 | inactive |  | inactive | inactive |  |  | 
CC1=NN(c2ccc(C)c(C)c2)C(=O)C1C(c1cccc(O)c1)C1C(=O)N(c2ccc(C)c(C)c2)N=C1C (stereo not drawn) | inactive | 7.48% [at 17.1 µM, percent relative to cAMP agonist control] (inactive) | inactive |  |  |  | 19.9% [at 30.8 µM] (inactive)
Cc1cc(C)cc(-n2ccnc2SCC(=O)Nc2ccc3c(c2)OCO3)c1 | inactive |  | inactive | inactive |  | inactive | 
Cc1ccc(N=Cc2c(O)c3ccccc3n(C)c2=O)cc1 | inactive |  | inactive | inactive |  | inactive | 
O=C(Nc1cc(S(=O)(=O)Nc2ccc(Cl)cc2)ccc1O)c1ccc(S(=O)(=O)N2CCCCCC2)cc1 | inactive |  | inactive | inactive |  | inactive | 
CCc1ccc(C(c2ccccc2)c2c(C)[nH]c3ccccc23)s1 (stereo not drawn) | inactive |  | inactive | inactive |  | inactive | 
Cc1cccc(CN2Cc3cccc4c3[C@H](C=CC4)CC2=O)c1 | inactive |  | 44.1 µM (active) | inactive |  |  | 
CCOC(=O)c1ccc(-n2c(N)c(C(=O)OC)c3nc4ccccc4nc32)cc1 | inactive |  |  | inactive | inactive [at 12.7 µM] | inactive | 
CN(C)c1ccc(/C=C/c2cc[n+](C)c3ccccc23)cc1 | inactive |  | 49.4 µM (active) | inactive |  |  | 
CCc1nc2c(OCc3ccc(OC)cc3)cccn2c1N(C)C(=O)c1ccc(OC)cc1 | inactive |  | inactive | inactive |  | inactive | 
COc1ccc(CN(C(=O)c2cccs2)c2nccs2)cc1OC | inactive |  | inactive | inactive |  | inactive | 
O=C1Cc2ccccc2C(=O)N1CCc1ccccc1 | inactive |  | inactive | inactive |  | inactive | 
OCCCNc1ncnc2oc(-c3ccccc3)c(-c3ccccc3)c12 | inactive | 0.534% [at 17.1 µM, percent relative to cAMP agonist control] (inactive) | inactive |  |  |  | -6.04% [at 30.8 µM] (inactive)
Cc1ccc(/C=C(\C#N)C(=O)Nc2cccc3ncccc23)o1 | inactive |  | inactive | inactive |  | inactive | 
O=C(O)c1ccc(/C=N/NC(=O)c2cc(-c3ccc4c5c(cccc35)CC4)n[nH]2)cc1 | inactive |  | inactive | inactive |  | inactive | 
C=C(C)COc1ccc(-c2[nH]ncc2-c2ccccc2OC)c(O)c1 | inactive | 16.3% [at 17.1 µM, percent relative to cAMP agonist control] (inactive) | inactive |  |  |  | 6.08% [at 30.8 µM] (inactive)
O=C(O)c1ccc(/C=C2\COc3ccccc3C2=O)cc1 | inactive |  | 84.9 µM (active) | inactive |  | inactive | 
CCOc1ccc(N2C(=O)C3Sc4[nH]c(=O)sc4C(/C=C/c4ccccc4)C3C2=O)cc1 (stereo not drawn) | inactive | 4.64% [at 17.1 µM, percent relative to cAMP agonist control] (inactive) | inactive |  |  |  | 18.3% [at 30.8 µM] (inactive)
Cc1ccc(O)c(-c2n[nH]c3c2C(c2ccc(F)cc2)N(Cc2ccco2)C3=O)c1 (stereo not drawn) | inactive |  | inactive | inactive |  | inactive | 
